Laboratory results reported in the supplement of paper PMC12494721.
Counter-ions that a name gives are not always drawn.

Tests used:
Settings in all cases: incubation time: 27 h, anaerobic, 37 °C;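 for the amine columns active = adjusted P below 0.05 in both replicates with a change the same way and a mean fold change under 0.8 or over 1.25; inactive = the rest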
[1] = system: Clostridium sporogenes DSM 1664; experiment: growth (OD595) fold change vs plate DMSO controls (fold change (ratio)); higher = more growth
Method in brief: (§1)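 Each value is the mean of 2 biological replicates, and fold changes above 1.5 were set to NA. The underlying readings were taken at 595 nm from shaken anaerobic mGAM cultures in 96-well plates after 27 h at 37 °C. They were blank-subtracted, corrected for compound background using 20 µM compound solutions in water, and converted to OD with a calibration factor of 5. Growth is the fold change relative to the median of the plate DMSO controls.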

[2] = system: Escherichia coli IAI1; experiment: as above
Method in brief: as §1

[3] = system: Klebsiella aerogenes DSM 30053; experiment: as above
Method in brief: as §1

[4] = system: Ruminococcus gnavus DSM 108212; experiment: as above
Method in brief: as §1

[5] = system: Klebsiella aerogenes DSM 30053; experiment: fold change of Histamine concentration vs plate DMSO controls (fold change (ratio)); higher = more amine produced, active = hit call of the paper (significant change in both replicates, either direction)
Method in brief: (§2)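 Using LC–triple-quadrupole MS with dynamic MRM, amines were quantified against external calibration curves and corrected for drift within each batch. Samples were whole anaerobic mGAM cultures of four gut strains, grown 27 h at 37 °C from OD 0.1 before 1:1 dilution, extracted with cold acetonitrile/methanol containing 0.1% formic acid and centrifuged. Compounds were present at 20 µM final (sweeteners at 50 µM final). The numbers are fold changes versus plate DMSO controls, each the mean of 2 biological replicates.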

[6] = system: Clostridium sporogenes DSM 1664; experiment: fold change of Tryptamine concentration vs plate DMSO controls (fold change (ratio)); higher = more amine produced, active = hit call of the paper (significant change in both replicates, either direction)
Method in brief: as §2

[7] = system: Ruminococcus gnavus DSM 108212; experiment: as above
Method in brief: as §2

[8] = system: Escherichia coli IAI1; experiment: fold change of Putrescine concentration vs plate DMSO controls (fold change (ratio)); higher = more amine produced, active = hit call of the paper (significant change in both replicates, either direction)
Method in brief: as §2

[9] = system: Klebsiella aerogenes DSM 30053; experiment: as above
Method in brief: as §2

[10] = system: Escherichia coli IAI1; experiment: fold change of Cadaverine concentration vs plate DMSO controls (fold change (ratio)); higher = more amine produced, active = hit call of the paper (significant change in both replicates, either direction)
Method in brief: as §2

[11] = system: Klebsiella aerogenes DSM 30053; experiment: as above
Method in brief: as §2

[12] = system: Ruminococcus gnavus DSM 108212; experiment: fold change of 2-Phenylethylamine concentration vs plate DMSO controls (fold change (ratio)); higher = more amine produced, active = hit call of the paper (significant change in both replicates, either direction)
Method in brief: as §2

| SMILES | growth [1] | growth [2] | growth [3] | growth [4] | fold change of Histamine concentration [5] | fold change of Tryptamine concentration [6] | fold change of Tryptamine concentration [7] | fold change of Putrescine concentration [8] | fold change of Putrescine concentration [9] | fold change of Cadaverine concentration [10] | fold change of Cadaverine concentration [11] | fold change of 2-Phenylethylamine concentration [12] |
| --- | --- | --- | --- | --- | --- | --- | --- | --- | --- | --- | --- | --- |
| Nc1ncnc2c1ncn2[C@@H]1O[C@H](CO)[C@@H](O)[C@@H]1O [Vidarabine] (20 µM) | 1.1 | 1.07 | 0.99 | 0.857 | 1.05 (inactive) | 0.947 (inactive) | 0.935 (inactive) | 1.11 (inactive) | 1.02 (inactive) | 0.957 (inactive) | 0.989 (inactive) | 0.976 (inactive) |
| Nc1c(CC(=O)O)cccc1C(=O)c1ccc(Br)cc1 [Bromfenac] (20 µM) | 1.21 | 1.15 | 1.04 | 1.13 | 0.965 (inactive) | 1.01 (inactive) | 1.08 (inactive) | 1.02 (inactive) | 1 (inactive) | 0.911 (inactive) | 1.01 (inactive) | 1.15 (inactive) |
| Cc1nc2n(c(=O)c1CCN1CCC(c3noc4cc(F)ccc34)CC1)CCCC2O (centres undefined) [Paliperidone] (20 µM) | 0.897 | 1.01 | 0.982 | 1 | 1.05 (inactive) | 0.998 (inactive) | 0.966 (inactive) | 1.06 (inactive) | 1.02 (inactive) | 0.993 (inactive) | 0.986 (inactive) | 0.983 (inactive) |
| O=C(O)CCC(=O)c1ccc(-c2ccccc2)cc1 [Fenbufen] (20 µM) | 1.02 | 1.02 | 0.996 | 0.921 | 0.97 (inactive) | 0.991 (inactive) | 1.04 (inactive) | 1.04 (inactive) | 0.989 (inactive) | 0.969 (inactive) | 0.998 (inactive) | 1.06 (inactive) |
| CCOc1ccc(NC(N)=O)cc1 [(4-Ethoxyphenyl)urea] (50 µM) | 1.13 | 0.949 | 0.994 | 1.09 | 0.964 (inactive) | 0.979 (inactive) | 0.999 (inactive) | 0.971 (inactive) | 0.986 (inactive) | 1.11 (inactive) | 1.01 (inactive) | 0.947 (inactive) |
| COc1cc([S+](C)[O-])ccc1-c1nc2cccnc2[nH]1 (centres undefined) [Sulmazole] (20 µM) | 0.885 | 0.999 | 0.98 | 1.1 | 0.922 (inactive) | 0.944 (inactive) | 1.19 (inactive) | 0.951 (inactive) | 0.952 (inactive) | 1.02 (inactive) | 1.05 (inactive) | 1.38 (inactive) |
| N/C(=N\C(=O)c1nc(Cl)c(N)nc1N)NCc1ccccc1 [Benzamil hydrochloride] (20 µM) | 0.787 | 0.962 | 0.958 | 0.861 | 0.932 (inactive) | 1.03 (inactive) | 0.961 (inactive) | 0.807 (inactive) | 0.965 (inactive) | 1.48 (inactive) | 0.991 (inactive) | 0.936 (inactive) |
| C(=C\c1ccccc1)/CN1CCN(C(c2ccccc2)c2ccccc2)CC1 [Cinnarizine] (20 µM) | 1.09 | 0.964 | 0.991 | 0.67 | 0.941 (inactive) | 0.969 (inactive) | 0.824 (inactive) | 0.993 (inactive) | 0.998 (inactive) | 0.991 (inactive) | 1 (inactive) | 0.878 (inactive) |
| CC(C)[C@H]1CC[C@H](C(=O)N[C@H](Cc2ccccc2)C(=O)O)CC1 [Nateglinide] (20 µM) | 1.11 | 1.22 | 1.02 | 0.903 | 1.01 (inactive) | 0.94 (inactive) | 1.02 (inactive) | 1.2 (inactive) | 1 (inactive) | 0.984 (inactive) | 1 (inactive) | 1.05 (inactive) |
| O=C(NCCCN1CCOCC1)c1ccc(Cl)cc1 [Eprobemide] (20 µM) | 1.11 | 1.1 | 1.07 | 1.04 | 0.982 (inactive) | 1.02 (inactive) | 1.06 (inactive) | 0.929 (inactive) | 0.934 (inactive) | 0.942 (inactive) | 1.05 (inactive) | 1.12 (inactive) |
| C[C@]12C[C@H](O)[C@H]3[C@@H](CCC4=CC(=O)CC[C@@]43C)[C@@H]1CC[C@@H]2C(=O)CO [Corticosterone] (20 µM) | 0.994 | 1.05 | 1.07 | 1.11 | 0.992 (inactive) | 0.971 (inactive) | 0.998 (inactive) | 1.05 (inactive) | 0.99 (inactive) | 1.01 (inactive) | 1 (inactive) | 1.04 (inactive) |
| NCc1ccccc1CC(=O)N[C@@H]1C(=O)N2C(C(=O)O)=C(CSc3nnnn3CC(=O)O)CS[C@H]12 [Ceforanide] (20 µM) | 0 | 1.11 | 1.08 | 0.307 | 0.726 (inactive) | 0.0212 (active) | 0.0541 (active) | 1.91 (active) | 1.09 (inactive) | 1.95 (active) | 1.07 (inactive) | 0.0519 (active) |
